Test results reported in PubChem BioAssay (EPA / NIEHS).
Calls of active or inactive are those of the source. How the source made its calls: active means hit-call score of the fitted dose curve at least 0.9, where 1 is the maximum; inactive means score below 0.9.

target: Hypoxia-inducible factor 1-alpha (Homo sapiens) (UniProt Q16665); assay: ATG_HIF1a_CIS: Attagene CIS-FACTORIAL HepG2 Assay for human Hypoxia Inducible Factor 1 (HIF1A) (AID 2282951); details: HepG2 Attagene cis-factorial HIF1a reporter transcription; actives raise or lower the signal
Sequence (Q16665 whole entry, looked up): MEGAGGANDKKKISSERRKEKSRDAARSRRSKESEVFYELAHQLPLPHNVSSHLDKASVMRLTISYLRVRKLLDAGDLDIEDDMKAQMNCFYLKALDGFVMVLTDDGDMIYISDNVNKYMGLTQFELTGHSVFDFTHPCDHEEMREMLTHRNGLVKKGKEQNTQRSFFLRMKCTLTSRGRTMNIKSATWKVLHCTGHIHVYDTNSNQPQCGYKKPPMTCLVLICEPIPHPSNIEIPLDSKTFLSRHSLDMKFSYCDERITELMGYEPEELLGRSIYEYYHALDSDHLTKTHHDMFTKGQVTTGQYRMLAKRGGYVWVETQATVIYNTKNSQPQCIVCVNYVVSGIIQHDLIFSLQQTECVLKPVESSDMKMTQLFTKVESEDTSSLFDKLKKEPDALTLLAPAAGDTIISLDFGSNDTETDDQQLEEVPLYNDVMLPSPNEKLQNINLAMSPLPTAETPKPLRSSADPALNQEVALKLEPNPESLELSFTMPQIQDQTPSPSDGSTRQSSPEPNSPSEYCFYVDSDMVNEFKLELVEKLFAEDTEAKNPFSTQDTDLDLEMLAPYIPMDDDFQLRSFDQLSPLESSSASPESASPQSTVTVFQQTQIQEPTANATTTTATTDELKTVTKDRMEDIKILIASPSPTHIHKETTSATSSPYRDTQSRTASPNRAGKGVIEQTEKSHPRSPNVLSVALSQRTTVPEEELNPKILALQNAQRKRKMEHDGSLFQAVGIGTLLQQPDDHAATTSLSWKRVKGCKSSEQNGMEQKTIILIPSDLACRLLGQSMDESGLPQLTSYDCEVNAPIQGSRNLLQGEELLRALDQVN
Protocol: ATG_CIS is a cell-based, multiplexed-readout assay that uses HepG2, a human liver cell line, with measurements taken at 24 hours after chemical dosing in a 24-well plate.ATG_HIF1a_CIS is one of 52 assay component(s) measured or calculated from the ATG_CIS assay. It is designed to make measurements of mRNA induction, a form of inducible reporter, as detected with fluorescence intensity signals by Reverse transcription polymerase chain reaction (RT-PCR) and Capillary electrophoresis technology.Data from the assay component ATG_HIF1a_CIS was analyzed into 1 assay endpoint. This assay endpoint, ATG_HIF1a_CIS, was analyzed with bidirectional fitting relative to DMSO as the negative control and baseline of activity. Using a type of inducible reporter, measures of mRNA for gain or loss-of-signal activity can be used to understand the reporter gene at the transcription factor-level as they relate to the gene HIF1A. Furthermore, this assay endpoint can be referred to as a primary readout, because this assay has produced multiple assay endpoints where this one serves a reporter gene function. To generalize the intended target to other relatable targets, this assay endpoint is annotated to the dna binding intended target family, where the subfamily is basic helix-loop-helix protein.
Human liver HepG2 cells are transiently transfected with multiple reporter transcription units (MRTUs) in 6-well plates using FuGene 6 reagent (Roche; 3 ml FuGene/1 mg DNA). The MRTU constructs are regulated by a cis-regulating element (promoter). […] A major difference between the CIS and TRANS system is that in CIS activities of endogenous TFs are measured, whereas the TRANS assay evaluates changes in activities of exogenous, chimeric NR-Gal4 proteins. […] At the end of 24 hour incubation, total RNA was isolated using TriZol reagent (Invitrogen). The isolated RNA is then reverse-transcribed using oligo(dT) primer and Mo-MLV reverse transcriptase (Invitrogen) with DNAse I (Ambion) treatment for 30 min. The one-tenth of the produced cDNA was amplified by PCR using Taq DNA polymerase (Invitrogen) and two reporter sequence-specific primers. The PCR products were fluorescently labeled by primer extension with 6-arboxyfluorescein (6-FAM) 5'-labeled reporter sequence-specific primer (2 min at 95 C, 20 s at 68 C and 10 min at 72 C) and these products were digested with 5U of HpaI (New England Biolabs) for 2h at 37 C. The fragments were purified using Qiaquick PCR columns (Qiagen), analyzed on an ABI 3130xL genetic analyzer (Applied Biosystems) with peak positions identified by using a set of X-rhodamine (ROX)-labeled MapMarker1000 molecular weight standards (BioVentures). The raw capillary electrophoresis data was processed using Attagraph software (Attagene).

outcome, inactive:
C=C[Si](C)(C)O[Si](C)(C)C=C
CO[Si](CCC1CCC2OC2C1)(OC)OC (stereo not given)
CCCCCCCCCCC=CC#N
OC1CCCCCCCCCCC1
CCCCCCCCO[C@@H]1O[C@H](CO)[C@@H](O)[C@H](O)[C@H]1O
C=CC(=O)OCC(Br)CBr (stereo not given)
CC(=O)Nc1nnc(S(N)(=O)=O)s1
CCCCCCCOC(=O)CCC
N[C@H]1C(O)O[C@H](CO)[C@H](O)[C@@H]1O (stereo not given in full)
O=S(=O)(Oc1ccc(Cl)cc1Cl)c1ccccc1
CCOc1nc(F)cc2nc(S(=O)(=O)Nc3c(Cl)cccc3C(=O)OC)nn12
CCCCNc1ccc(NCCCC)c2c1C(=O)c1ccccc1C2=O
N=c1ccn2c(n1)O[C@H]1[C@H](O)[C@@H](CO)O[C@H]12
O=c1[nH]c(=O)c2[nH]c(=O)[nH]c2[nH]1
CC(=O)OCCC1CCCCC1
C=CC(=O)OCCOC(=O)C=C
CCCCCCOc1cc(C)c(O)c(C)c1C
c1ccc(CNCc2ccccc2)cc1
O=P(O)(O)Oc1ccccc1
CCCCCCCCCCCCCCCCCC#N
C#CC1(O)CC[C@H]2[C@@H]3CCC4=CCCC[C@@H]4[C@H]3CC[C@@]21C (stereo not given in full)
O=C(Cl)c1cc(C(=O)Cl)cc(C(=O)Cl)c1
CC[C@H]1OC(=O)[C@H](C)[C@@H](O[C@H]2C[C@@](C)(OC)[C@@H](O)[C@H](C)O2)[C@H](C)[C@@H](O[C@@H]2O[C@H](C)C[C@H](N(C)C)[C@H]2O)[C@](C)(O)C[C@@H](C)C(=NOCOCCOC)[C@H](C)[C@@H](O)[C@]1(C)O
C=C1C2CCC(C2)C1(C)C (stereo not given)
C=CC(C)(CCC=C(C)C)OC(=O)C(C)C (stereo not given)
Cc1cc(C)c(C(=O)O)c(C)c1
OC1CCCC1
C[Si](C)O[Si](C)(C)O[Si](C)(C)O[Si](C)C
SCCc1cnccn1
C=C(C)[C@H]1CC=C(C)CC1
O=S1(=O)OC(c2ccc(O)cc2)(c2ccc(O)cc2)c2ccccc21
CN(C)CCCN(C)C
C=COCCCC
CCOC(=O)c1ccc(N(C)C)cc1
O=C(O)Cc1c(Cl)ccc(Cl)c1Cl
CC(C)(Oc1ccc(C2CC2(Cl)Cl)cc1)C(=O)O (stereo not given)

AC50, active:
Oc1ccc(Cl)cc1Cc1cc(Cl)ccc1O 11.1 µM
O=C(c1ccccc1)c1ccc(O)c(O)c1O 61.2 µM
Cc1ccc(C(C)c2ccc(C)c(C)c2)cc1C 26.1 µM
CCCCCCCCCCCSCC(=O)O 124 µM
